About 83,000 compounds went through this panel and 20% of them were active in at least one assay; those are over-represented in the sample as a whole.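 Testing used 96-well plates and a 48-hour single-concentration exposure. Example: -40 means 40% of the starting cells died.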 Active and inactive are the calls of the source. Rule for the calls: active = growth percent below 10; inactive = the rest.
Tested on: HOP-62 NSCLC
Assay: NCI-60 one-dose screen, 48 h (100 = growth as untreated, 0 = no growth, -100 = all killed)
Settings: 10 µM unless noted

| SMILES | growth |
| --- | --- |
| Cc1nc2sc(C(=O)Nc3cccc(Cl)c3C)c(N)c2cc1C(=O)/C=C/c1ccccc1 | -11.2% (active) |
| CN1CCN(Cc2ccc(NC(=O)c3cncc(C#Cc4cnc(N)cc4C#N)c3)cc2C(F)(F)F)CC1 | 12.1% (inactive) |
| c1cc(OCCN2CCCC2)ccc1CNc1ccc2nc(CCC3CCCCC3)[nH]c2c1 | 57.8% (inactive) |
| CCN(CC)CCOc1ccc2c(-c3ccccc3)c(-c3ccc(OC)cc3)c(=O)oc2c1 | 95% (inactive) |
| O=C1/C(=C/c2c[nH]c(=O)[nH]c2=O)SC(=S)N1Cc1ccccc1 | 101% (inactive) |
| CCN(CC)CCCNc1cc(OC)c(OC)c2cccnc12 | 58.3% (inactive) |
| COc1cc(Cc2cc(OC)c(O)c(OC)c2)cc(OC)c1O | 88.9% (inactive) |
| CSc1ccc(N2C(=N)C(=S)N(c3ccc(C)cc3)C2=O)cc1 | 86.2% (inactive) |
| CCOC(=O)/C(=C(/C)NCC(C)C)c1cc(O)c(O)c2c(C)cc(=O)[nH]c12 | 38.2% (inactive) |
| C/C(=C(\c1ccc(OCCN2CCCCCC2)cc1)c1ccc(OC(=O)c2ccccc2)cc1)c1ccc(Cl)cc1 | 71.7% (inactive) |
| COCCn1cc(-c2csc(-c3c[nH]c4ccc(F)cc34)n2)c2cccnc21 | 44% (inactive) |
| Cc1ccc2cnc(N)c(C#Cc3cc(C(=O)Nc4ccc(CN5CCN(C)CC5)c(C(F)(F)F)c4)cnc3C)c2c1 | -35.9% (active) |
| O=C(NNc1nc2cc(F)ccc2n2c(CN3CCOCC3)ccc12)c1ccccc1 | 14.6% (inactive) |
| COc1ccc(-c2nc(SCC(=O)Nc3nc4ccc(C)cc4s3)[nH]c(=O)c2C#N)cc1OC | 74.8% (inactive) |
| CCOC(=O)c1ccc[nH]1 | 83.5% (inactive) |
| COc1cc(Cc2cc(-c3ccccc3)nn(Cc3ccccc3)c2=O)cc(OC)c1OC | 66.1% (inactive) |
| O=C(Nc1ccc(Nc2ccncc2)cc1)c1ccc(Nc2ccnc3ccc([N+](=O)[O-])cc23)cc1 | 113% (inactive) |
| C[C@H]1[C@H](C)CC[C@]2(C(=O)NCCNCCN)CC[C@]3(C)C(=CC[C@@H]4[C@@]5(C)CCC(=O)C(C)(C)[C@@H]5CC[C@]43C)[C@H]12 | 81.1% (inactive) |
| COc1ccc(C/C(C)=C(\c2ccc(Cl)cc2)c2ccc(OCCN3CCCC3)cc2)cc1 | 94.6% (inactive) |
| CCOc1ccc(NC(=O)Nc2ccc(OCC)cc2)cc1 | 98.2% (inactive) |

| SMILES | growth |
| --- | --- |
| Cc1ccc(NC(=O)c2cc3ccccc3cc2O)c(C)c1 | 89.3% (inactive) |
| COC(=O)c1c2c(c[n+]([O-])c1C)C(=O)C=C(NCc1ccccc1)C2=O | -95.3% (active) |
| C=C1C(=O)O[C@H]2[C@H]1CC/C(CNC(=O)Cc1c[nH]c3ccccc13)=C\CC[C@@]1(C)O[C@@H]21 | 53.8% (inactive) |
| C#CCOc1ccc2nc(CCl)c(Cl)c(Nc3cccc(C(F)(F)F)c3)c2c1 | 93% (inactive) |
| O=C1/C(=C/c2cccc(Br)c2)COc2ccc(O)cc21 | 86.6% (inactive) |
| CCN(CC)CCOc1ccc(/C(=C(\C)Cc2ccc(OC)cc2)c2ccc(OC(=O)NCc3ccccc3)cc2)cc1 | 79.7% (inactive) |
| O=C(CCCCCCCC(=O)N1CCCCC1)N1CCCCC1 | 110% (inactive) |
| Cc1ccc(-c2nc(SCC(=O)N3CCN(c4cc5c(cc4F)c(=O)c(C(=O)O)cn5C4CC4)CC3)nc(Cl)c2C#N)cc1 | 90.4% (inactive) |
| CSc1ccc2c3c(n(C[C@H](O)CO)c(=O)c2c1)-c1ccccc1C3=O | 21.5% (inactive) |
| Cc1cn(C)cn1 | 111% (inactive) |
| C#Cc1cccc(Nc2ncnc3cc(NC(=O)CCl)ccc23)c1 | -70.3% (active) |
| O=S(=O)(NCCNc1nccc(-c2c(-c3ccc(F)c(O)c3)nc3sccn23)n1)c1ccc(Cl)cc1 | 60.2% (inactive) |
| COc1ccc(C(O)c2cc3c(N)c(C(=O)Nc4cccc5ccccc45)sc3nc2C)cc1 (stereo not given) | 25.6% (inactive) |
| O=C(Nc1cc(Cl)ccc1O)c1ccccc1Nc1ccnc(C(F)(F)F)c1 | 16.6% (inactive) |
| COc1ccc(/C=C2\c3cc(OC)c(OC)c(OC)c3CC[C@@H]2O)cc1F | 32.6% (inactive) |
| CCN(CC)C(=O)C1=C(C)NC(=O)NC1c1ccc2c(c1)OCO2 (stereo not given) | 105% (inactive) |
| COc1ccc(C=Nc2c(C(=O)Nc3cccc(Cl)c3C)sc3nc(C)c(C(=O)/C=C/c4ccc(OC)cc4)cc23)cc1 | 46.5% (inactive) |
| CC(C)(C)c1ccc(S(=O)(=O)Oc2ccc(-c3sc4cc(OS(=O)(=O)c5ccc(C(C)(C)C)cc5)ccc4c3C(=O)c3ccc(OCCN4CCCCC4)cc3)cc2)cc1 | 90.8% (inactive) |
| COc1cc(/C=C/c2cc(/C=C/c3ccc(O)c(OC)c3)n(C(=O)Nc3ccc(Cl)cc3)n2)ccc1O | 17.1% (inactive) |
| O=c1cc(CP(=O)(O)O)c2cc(O)c(-c3ccccc3)cc2o1 | 103% (inactive) |

Reference: PubChem BioAssay (NCI)
